Results: PubChem BioAssay AID932 (The Scripps Research Institute Molecular Screening Center, 2007)
About 5,100 (2.5%) of roughly 200,000 compounds were called active. Only a selection was taken, and actives are over-represented in it overall. A number with no mark means an inactive call.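 How the source made its calls: active means activation above the screen-wide mean activation plus 3 SD (cut at about 130% in these data); inactive means the rest.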

Experiment: potentiators of IFN-gamma driven STAT1 reporter – cell-based, HTS, luciferase reporter, primary screen (AID 932);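 further: raw ratio to IFN-gamma control signal so 100% means no change and 0% no light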
Details: NIH 3T3 STAT1-luciferase reporter, luminescence, at 5.5 µM, active compounds read high, 100% = IFN-gamma alone, no compound
Molecule `CCCc1nc2ccccc2c(C(=O)OCC(=O)c2ccc3c(c2)NC(=O)CO3)c1CC` has an activation (% of control) of 100%. With `CC1CN(S(=O)(=O)c2ccc(C(=O)NN3CCN(C)CC3)cc2)CC(C)O1` (stereo unspecified) the activation (% of control) was 100%. For `COc1ccccc1C(=O)CSc1cccc[n+]1[O-]`, the activation (% of control) was 105%. `Cc1ccc(-n2nc(C)c(/C=N/NC(=O)c3cccs3)c2Cl)cc1` gave an activation (% of control) of 106%. In the case of `Cc1cccc(-n2c(C)cc(/C=N\NC(=O)c3cccs3)c2C)c1`, the activation (% of control) is reported as 140% (active). With `CSc1ccc(/C=N/NC(=O)c2cccc(Cl)c2)cc1` the activation (% of control) was 150% (active). In the case of `CC(C)c1ccc(NC(=O)NC2CCCCC2)cc1`, the activation (% of control) is reported as 180% (active). Molecule `COc1cc(-c2nc(-c3ccncc3)no2)cc(OC)c1OC` has an activation (% of control) of 97.3%. Molecule `Cc1ccc(C(=O)CNc2ccc(F)cc2)cc1` has an activation (% of control) of 111%. For `CN(C)CCCCCN(C)Cc1cc2ccccc2o1`, the activation (% of control) was 91.6%. In the case of `CNC(=O)/C(C#N)=C/c1c(F)cccc1Cl`, the activation (% of control) is reported as 82.9%. Molecule `Cc1nc(N2CCCCC2)sc1C=O` has an activation (% of control) of 96.9%. With `O=C1N=C(N2CCOCC2)S/C1=C\C=C/c1ccccc1` the activation (% of control) was 141% (active). `CCn1c(SCC(=O)N(C)C2CCS(=O)(=O)C2)nnc1-c1cccs1` (stereo unspecified) gave an activation (% of control) of 97.1%. `CCN(CC)C(=O)CSc1nc2ccccc2o1` showed an activation (% of control) of 110%. Work on `CCc1cc2c(=O)c(-c3ccc(F)cc3)c(C(F)(F)F)oc2cc1OCC(=O)O` yielded an activation (% of control) of 97.7%. With `O=C(Nc1ccc(Cl)cc1)c1ccsn1` the activation (% of control) was 145% (active). In the case of `COc1ccc(C(=O)Nc2nncs2)c(OC)c1`, the activation (% of control) is reported as 131% (active). Molecule `Cc1nc2ccc(NC(=O)C(F)(F)F)cc2o1` has an activation (% of control) of 95.8%. Molecule `Clc1cccc(CN2COc3c(cc(Cl)c4cccnc34)C2)c1` has an activation (% of control) of 94.3%. Work on `Cc1ccc(S(=O)(=O)N2CCC(C(=O)NCC3CCCO3)CC2)cc1` (stereo unspecified) yielded an activation (% of control) of 99.9%. For `NC(=O)c1ccccc1N=Cc1ccc2ccccc2c1`, the activation (% of control) was 124%. `Cc1noc(C)c1S(=O)(=O)Nc1ccc(C(=O)N2CCN(c3ccc(F)cc3)CC2)cc1` showed an activation (% of control) of 98.8%. For `CC(C)(C)c1ccc(/C=C/C(=O)Nc2ncccn2)cc1`, the activation (% of control) was 138% (active). Work on `CCN(CC)c1ccc(C(=O)c2cnc(/N=C/N(C)C)s2)cc1` yielded an activation (% of control) of 118%. In the case of `Cc1nonc1C1CCCN1Cc1nc(-c2ccc(F)cc2F)oc1C` (stereo unspecified), the activation (% of control) is reported as 96%. `Cc1occc1C(=O)N1CCCc2ccccc21` showed an activation (% of control) of 104%. `N#Cc1cccc(Nc2c3c(nc4ccccc24)CCCC3)c1` gave an activation (% of control) of 85.5%. `Cc1cc(C)c2nc(NC(=O)c3ccc4c(c3)OCO4)sc2c1` showed an activation (% of control) of 98.5%. `Oc1ccc(-c2csc(Nc3cccnc3)n2)cc1` gave an activation (% of control) of 110%. `O=C(Nc1ccc(C(=O)O)cc1)/C(=C/c1ccc([N+](=O)[O-])cc1)NC(=O)c1ccccc1` gave an activation (% of control) of 94.6%. For `COC(=O)CCC(=O)N1CCCC(CO)(Cc2ccccc2)C1` (stereo unspecified), the activation (% of control) was 146% (active). `CCC(C)(NC(=O)c1ccccn1)C(=O)NC1CCCCC1` (stereo unspecified) showed an activation (% of control) of 95.5%. With `Cc1ccc(NN=C2C(=O)OC(C)(C)OC2=O)c(C)c1` the activation (% of control) was 132% (active). With `COc1cc(/C=N/O)ccc1OCc1ccc([N+](=O)[O-])cc1` the activation (% of control) was 206% (active). Molecule `O=C(COC(=O)/C=C/c1nc2ccccc2s1)Nc1ccccc1Oc1ccccc1` has an activation (% of control) of 95.5%. In the case of `Cc1cccc(NC(=O)c2ccc3nsnc3c2)c1C`, the activation (% of control) is reported as 104%. `COc1ccc(/C=N/NC(=O)c2cccc(C(F)(F)F)c2)cc1` gave an activation (% of control) of 105%. `O=c1c2ccccc2nc(N/N=C/c2ccccc2)n1O` showed an activation (% of control) of 113%. For `Cc1cccc(-n2cnc(C(=O)Nc3cccnc3)c2)n1`, the activation (% of control) was 140% (active). Molecule `CC(NC(=O)Nc1ccccc1)C(c1cccs1)N1CCN(c2ccccc2)CC1` (stereo unspecified) has an activation (% of control) of 87%. For `O=C(CSCc1cccs1)N1CCCC1`, the activation (% of control) was 129% (active). Molecule `CC(O)CNCCOc1cccc(Oc2ccccc2)c1` (stereo unspecified) has an activation (% of control) of 102%. Molecule `Cc1ccc2sc(NNC(=O)c3ccc4c(c3)OCCO4)nc2c1C` has an activation (% of control) of 104%. In the case of `Cc1cc(NC(=O)c2cnn3cccnc23)n(-c2ccccc2)n1`, the activation (% of control) is reported as 89.3%. `Cn1c(=O)c2c(ncn2CCc2ccccc2)n(C)c1=O` showed an activation (% of control) of 101%. In the case of `CNC(=O)c1ccc(NC(=O)c2cccc(C(F)(F)F)c2)cc1`, the activation (% of control) is reported as 98.4%. With `CC(=O)c1sc(NC(=O)CCCOc2ccccc2C)nc1C` the activation (% of control) was 105%. With `Nc1ccc(SCCN2C(=O)c3ccccc3C2=O)cc1` the activation (% of control) was 129% (active). `NS(=O)(=O)c1ccc(NC(=O)COC(=O)c2ccc(Cl)nc2)cc1` showed an activation (% of control) of 103%. Molecule `O=C(OCC#CCSc1nnc(-c2ccncc2)o1)c1sc2ccccc2c1Cl` has an activation (% of control) of 100%. Molecule `Cc1ccnc(N2CCCC(C(=O)Nc3cc(F)ccc3C)C2)n1` (stereo unspecified) has an activation (% of control) of 104%. For `Cc1ccc(S(=O)(=O)NCCN2CCOCC2)cc1C`, the activation (% of control) was 96.1%. `CCNC(=O)NNC(=O)C1CC(c2cccs2)=NO1` (stereo unspecified) showed an activation (% of control) of 100%. For `Cn1c(SCc2c(F)cccc2Cl)nnc1-c1cnccn1`, the activation (% of control) was 130% (active). With `CCS(=O)(=O)Nc1cccc(-c2cc(-c3ccccc3)c3cc(C)ccc3n2)c1` the activation (% of control) was 96.5%. With `O=C(NCCc1ccccc1)c1ccc(OCCOc2ccccc2)cc1` the activation (% of control) was 109%. In the case of `C/[N+]([O-])=C\c1ccc([N+](=O)[O-])o1`, the activation (% of control) is reported as 99.5%. `O=C(Nc1cccc(-c2nnc(-c3ccccc3)o2)c1)C1CCCO1` (stereo unspecified) gave an activation (% of control) of 120%. Molecule `CSc1ccccc1NC(=O)CN(C)CC(=O)Nc1cccc(Br)c1` has an activation (% of control) of 89.3%. With `O=C(Nc1nc(-c2cccnc2)cs1)c1ccccc1F` the activation (% of control) was 141% (active). With `NC(=O)N1CCc2ccccc21` the activation (% of control) was 98.2%. Molecule `C/C(=N/Nc1ccc(Cl)cc1)c1cnnc(-c2ccccc2)n1` has an activation (% of control) of 99.5%. With `COc1ccc(Nc2nc(-c3ccccc3)cs2)cc1` the activation (% of control) was 142% (active). In the case of `COc1ccc(C(C)=O)cc1CSc1nc2nc(C)cc(C)n2n1`, the activation (% of control) is reported as 93.7%. Molecule `Cn1c(CNC(=O)c2ccccc2F)nnc1SCc1ccc(F)cc1` has an activation (% of control) of 103%. In the case of `CC(C)OC(=O)CN1CCN(c2ccc(Cl)cc2)CC1`, the activation (% of control) is reported as 92.2%. With `Cc1ccc(NC(=O)O/N=C/c2cccc([N+](=O)[O-])c2)cc1` the activation (% of control) was 113%. `O=C1CSC(c2ccccc2)N1c1nc(-c2ccc(Cl)cc2Cl)cs1` (stereo unspecified) showed an activation (% of control) of 102%. `COc1ccc(C(=O)NC2CCN(C(=S)Nc3ccccc3)CC2)cc1` gave an activation (% of control) of 88.7%. With `CCc1nnc(NC(=O)c2cccc(S(=O)(=O)N(C)c3ccc(OC)cc3)c2)s1` the activation (% of control) was 86.1%. Molecule `CCSc1sc(CC)cc1C=O` has an activation (% of control) of 107%. `Fc1cc(F)c2nc(N3CCOCC3)sc2c1` gave an activation (% of control) of 122%. In the case of `O=C(/C=C/c1ccco1)Nc1ccc(Oc2ccccc2)cc1`, the activation (% of control) is reported as 134% (active). With `CCc1nnc(NS(=O)(=O)c2ccc(NC(=S)NC(=O)c3cccs3)cc2)s1` the activation (% of control) was 109%. With `C=CCn1c(C)cc(C2=NNC(=NCC)SC2)c1C` the activation (% of control) was 15.6%. Work on `O=C(Nc1ccc(F)c([N+](=O)[O-])c1)C1CC(=O)N(Cc2ccccc2)C1` (stereo unspecified) yielded an activation (% of control) of 95.9%. In the case of `COc1ccc(/C=C/C(=O)Nc2cccnc2)cc1OC`, the activation (% of control) is reported as 112%. `CCn1c(C)nc2cc(C(=O)NNS(=O)(=O)c3ccc(C)cc3C)ccc21` showed an activation (% of control) of 95%. `O=C(NCc1ccncc1)NC12CC3CC(CC(C3)C1)C2` gave an activation (% of control) of 94.6%. Molecule `Cc1c(Br)ccc(NC(=O)COc2ccccc2C(N)=O)c1C` has an activation (% of control) of 97.9%. For `CCCC(=O)Nc1nnc(-c2ccccc2)o1`, the activation (% of control) was 103%. `Cc1ccc(NC(=O)CN(C)CC(=O)Nc2cccc(F)c2)cc1[N+](=O)[O-]` gave an activation (% of control) of 67.3%. `O=C(Nc1ccc2nc3n(c(=O)c2c1)CCCCC3)c1ccccc1Cl` gave an activation (% of control) of 101%. In the case of `COc1ccc(C2Nc3ccccc3C(=O)N2c2ccc(F)cc2)cc1Cn1nnc2ccccc21` (stereo unspecified), the activation (% of control) is reported as 103%. For `Cc1ccc(NC(=O)C(=O)NCc2ccco2)c(C)c1`, the activation (% of control) was 126%. With `O=C(c1cc(-c2cccs2)on1)N1CCCCC1` the activation (% of control) was 162% (active). For `C/C(=N\NC(=S)NC(C)C)c1ccc(C(C)(C)C)cc1`, the activation (% of control) was 94.3%. With `CCC(=O)NC(=Nc1nc2ccccc2s1)NC(=O)CC` the activation (% of control) was 180% (active). `O=C(Nc1cccc(-c2nc3ncccc3o2)c1)c1ccco1` gave an activation (% of control) of 98.8%. `O=c1c2c(ncn1Cc1ccccc1)nc1n2CCC1` gave an activation (% of control) of 96.7%. `Cc1cc(-c2n[nH]c(=S)n2-c2ccc(C)c(C)c2)no1` gave an activation (% of control) of 90.1%. Work on `CCC(=O)Nc1c(C)n[nH]c1C` yielded an activation (% of control) of 102%. For `CC(C)CNC(=S)NC(=O)c1ccc(Cl)cc1`, the activation (% of control) was 136% (active). With `O=c1oc2ccccc2cc1-c1cn(-c2ccccc2)c(=S)[nH]1` the activation (% of control) was 28.6%. `O=C(CSc1ccsc1[N+](=O)[O-])N1CCCCC1` gave an activation (% of control) of 94.8%. `COC(=O)CSc1nc(C)c2ccc(OC)cc2n1` showed an activation (% of control) of 108%. Work on `COc1ccccc1-c1cc(C(=O)NCCCn2ccnc2)no1` yielded an activation (% of control) of 112%. Molecule `COCC(=O)N=Nc1c(O)[nH]c2ccccc12` has an activation (% of control) of 110%. Work on `Cc1cc(C)c(C#N)c(N2CCC(C(N)=O)CC2)n1` yielded an activation (% of control) of 98.4%. Work on `Cc1cc(C)nc(-n2ncc3c2CC(c2ccc(C(C)C)cc2)CC3=O)n1` (stereo unspecified) yielded an activation (% of control) of 104%.
